Conditions in all cases: mRNA level, 48 h; actives raise or lower the signal
Read-out in experiment [1]: Interleukin 6 Receptor (IL6R), IL6R (gene 3570)
The experiment in a line: LTEA_HepaRG_IL6R: Life Technologies and Expression Analysis (LTEA) Assay for Interleukin 6 Receptor (IL6R) using HepaRG (AID 2283510).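 As to AC50: differentiated human HepaRG liver cells in serum-free induction medium; TaqMan qRT-PCR signal normalized to ACTB GAPDH and POLR2A housekeeping genes.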 The essentials:
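Cells were thawed, plated and cultured 48 h, then medium was changed to serum-free induction medium. Chemicals were added in duplicate (100 uM top, half-log steps, 0.5% DMSO) for 48 h. Lysates were analyzed by qRT-PCR for IL6R expression.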

Read-out in experiment [2]: Potassium channel subfamily K member 1 (KCNK1), KCNK1 (gene 3775)
The experiment in a line: LTEA_HepaRG_KCNK1: Life Technologies and Expression Analysis (LTEA) Assay for Potassium channel subfamily K member 1 (KCNK1) using HepaRG (AID 2283511). Summed up: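 HepaRG, 48 h exposure, 8-pt half-log series top 100 uM, 0.5% DMSO vehicle, duplicates. Readout: KCNK1 transcript by qRT-PCR (Fluidigm array), housekeeping-normalized; bidirectional curve fit relative to DMSO baseline.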

Read-out in experiment [3]: Keratin 19 (KRT19), KRT19 (gene 3880)
The experiment in a line: LTEA_HepaRG_KRT19: Life Technologies and Expression Analysis (LTEA) Assay for Keratin 19 (KRT19) using HepaRG (AID 2283512). Summed up:
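Readout is qRT-PCR of KRT19 mRNA, normalized to ACTB, GAPDH and POLR2A, from HepaRG cells treated 48 h with eight-point half-log dilutions topping at 100 uM. Activity in either direction is scored relative to 0.5% DMSO vehicle.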

Read-out in experiment [4]: JUN Transcription Factor, JUN (gene 3725)
As to the kind of experiment: LTEA_HepaRG_JUN: Life Technologies and Expression Analysis (LTEA) Assay for JUN Transcription Factor using HepaRG (AID 2283513). Summed up:
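Read-out is JUN transcript level by TaqMan qRT-PCR, normalized to ACTB, GAPDH and POLR2A, after 48 h chemical treatment of HepaRG cells. Concentration-response spanned eight half-log points up to 100 uM in 0.5% DMSO.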

Read-out in experiment [5]: Lipoprotein lipase (LPL), LPL (gene 4023)
As to the kind of experiment: LTEA_HepaRG_LPL: Life Technologies and Expression Analysis (LTEA) Assay for Lipoprotein lipase (LPL) using HepaRG (AID 2283515). Summed up: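 HepaRG, 48 h exposure, 8-pt half-log dilutions from 100 uM, 0.5% DMSO vehicle, duplicates; qRT-PCR (Fluidigm array) of LPL mRNA vs housekeeping genes; bidirectional curve fit relative to DMSO baseline.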

Read-out in experiment [6]: MicroRNA 122 (MIR122), gene 406906
The experiment in a line: LTEA_HepaRG_MIR122: Life Technologies and Expression Analysis (LTEA) Assay for MicroRNA 122 (MIR122) using HepaRG (AID 2283516). Also: the transcript read is the microRNA miR-122. The essentials:
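Human liver HepaRG cultures receive test chemicals for 48 h at eight half-log concentrations from 100 uM. Expression is quantified by qRT-PCR with ACTB/GAPDH/POLR2A normalization and fitted bidirectionally against 0.5% DMSO.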

Read-out in experiment [7]: matrix metalloproteinase-10 (MMP10), MMP10 (gene 4319)
The experiment in a line: LTEA_HepaRG_MMP10: Life Technologies and Expression Analysis (LTEA) Assay for matrix metalloproteinase-10 (MMP10) using HepaRG (AID 2283517). Summed up:
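Transcript levels come from Fluidigm qRT-PCR normalized to three housekeeping genes, with curves fitted bidirectionally against 0.5% DMSO. Human HepaRG cells were dosed for 48 hours at concentrations up to 100 uM.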

Read-out in another experiment: MYC, MYC (gene 4609)
The experiment in a line: LTEA_HepaRG_MYC: Life Technologies and Expression Analysis (LTEA) Assay for MYC using HepaRG (AID 2283518). Summed up:
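Expression changes were scored by TaqMan qRT-PCR with ACTB, GAPDH and POLR2A normalization. Cultures in serum-free induction medium received duplicate 8-point concentration series, highest 100 uM, for 48 h; DMSO (0.5%) served as baseline.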

Read-out in experiment [8]: Lipase C (LIPC), LIPC (gene 3990)
As to the kind of experiment: LTEA_HepaRG_LIPC: Life Technologies and Expression Analysis (LTEA) Assay for Lipase C (LIPC) using HepaRG (AID 2283514). The essentials: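 HepaRG, 48 h exposure, 8-pt half-log series from 100 uM in 0.5% DMSO, duplicates. Readout: LIPC mRNA by Fluidigm qRT-PCR, housekeeping-normalized (ACTB/GAPDH/POLR2A). Gain or loss fitted bidirectionally against DMSO baseline.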

Structures are written as SMILES. The source made the active and inactive calls. The calls were made as follows: active = hit-call score of the fitted dose curve at least 0.9, where 1 is the maximum; inactive = score below 0.9.

What is called AC50 is the concentration giving half of the maximal activity seen. Turning to `O=C(OCCCCCOC(=O)c1ccccc1)c1ccccc1`, the AC50 is 1.91 µM (active) in experiment [1]; 2.57 µM (active) in experiment [2]; 1.29 µM (active) in experiment [4]; 0.973 µM (active) in experiment [5]; 0.449 µM (active) in [6]; 2.26 µM (active) with MYC, MYC (gene 4609). Further, the outcome in experiment [3] and in [7] was inactive.
For `Oc1ccc2c(c1)OC[C@@H](N1CCC(O)(c3ccc(F)cc3)CC1)[C@H]2O`, the molecule was classed as inactive in experiment [1], in experiment [2], in experiment [3], in [4], in experiment [5] and in experiment [6]. The outcome in [7] is “inactive”; with MYC, MYC (gene 4609), “inactive”.
On to `Cc1c(C(=O)O)c(O)cc2c1C(=O)c1c(O)c([C@@H]3O[C@H](CO)[C@@H](O)[C@H](O)[C@H]3O)c(O)c(O)c1C2=O`, for which the outcome in [1], in experiment [2], in [3], in experiment [4], in experiment [8] and in experiment [5] was inactive. Moreover, the outcome in experiment [6] is “inactive”; in experiment [7] it was “inactive”; with MYC, MYC (gene 4609), “inactive”.
Consider `COc1ccc(C)cc1N`, for which the molecule was called inactive in [1], in experiment [2], in [3], in [4], in experiment [5] and in experiment [6]. The outcome in experiment [7] is “inactive”; with MYC, MYC (gene 4609), “inactive”.
With `NCCO`, the result in experiment [1], in experiment [2], in [3], in experiment [4], in [8] and in [5] was inactive. For the same molecule, the outcome is “inactive” in experiment [6]; “inactive” in experiment [7]; “inactive” in the experiment with MYC, MYC (gene 4609).
`CN1CCN(Cc2cc(-c3ccc4[nH]c(=O)oc4c3)co2)[C@@H](c2ccc(F)cc2)C1`: the outcome in experiment [1], in [2], in experiment [4], in experiment [8], in experiment [5] and in experiment [6] was inactive. Also, the outcome in experiment [7] was “inactive”; with MYC, MYC (gene 4609), “inactive”. In experiment [3], the half-maximal activity concentration (AC50) is 23.9 µM (active).
On to `CCCCOC(=O)CCCCCCCCC(=O)OCCCC`, for which the molecule was classed as inactive in experiment [1], in experiment [2], in experiment [3], in experiment [4], in experiment [5] and in experiment [6]. The outcome in experiment [7] is “inactive”; with MYC, MYC (gene 4609) it was “inactive”.
On to `Cc1ccccc1Cl`, for which the call in [1], in experiment [2], in [3], in [4], in [5] and in experiment [6] was inactive. Also, the outcome in experiment [7] was “inactive”; in the experiment with MYC, MYC (gene 4609) it was “inactive”.
`NCC1(Cc2noc(=O)[nH]2)CCCCC1`: the molecule was classed as inactive in [1], in experiment [2], in experiment [3], in experiment [4], in experiment [5] and in experiment [6]. Besides, the outcome in experiment [7] is “inactive”; with MYC, MYC (gene 4609) it was “inactive”.
Take `Cc1cccc([N+](=O)[O-])c1C`: the outcome in [1], in [2], in experiment [3], in experiment [4], in experiment [5] and in experiment [6] was inactive. The outcome in [7] is “inactive”; with MYC, MYC (gene 4609), “inactive”.
For the molecule `Cc1cc(=O)[nH]c(=S)[nH]1`, the call in experiment [1], in experiment [2], in experiment [3], in experiment [4], in experiment [5] and in experiment [6] was inactive. Further, the outcome was “inactive” in experiment [7] and “inactive” with MYC, MYC (gene 4609).
Take `CCCCCCCCCCC`: the molecule was called inactive in experiment [1], in experiment [2], in experiment [3], in [4], in [5] and in experiment [6]. Besides, the outcome in experiment [7] is “inactive”; in the experiment with MYC, MYC (gene 4609) it was “inactive”.
On to `CNCc1cc(F)ccc1Oc1ccc(Cl)c(Cl)c1`, for which the outcome in [1], in experiment [3] and in [5] was inactive. In addition, the AC50 in experiment [4] was 80.5 µM (active); in experiment [6], 81.8 µM (active); in experiment [7] it was 91.2 µM (active); in the experiment with MYC, MYC (gene 4609), 78.9 µM (active).
For `CNC(=O)[C@H]1O[C@@H](n2cnc3c(NCc4cc(Cl)ccc4OCc4cc(C)no4)ncnc32)[C@H](O)[C@@H]1N`, the call in experiment [1], in experiment [2], in [3], in experiment [4], in [5] and in experiment [6] was inactive. For the same molecule, the outcome in experiment [7] was “inactive”; in the experiment with MYC, MYC (gene 4609), “inactive”.
On to `Cc1nc(C)nc(N2C[C@@H](C)N(c3ccnc([C@@H](C)O)n3)[C@@H](C)C2)n1`, for which the molecule was classed as inactive in [1], in [2], in experiment [3], in experiment [4], in experiment [5] and in experiment [6]. Besides, the outcome in experiment [7] is “inactive”; in the experiment with MYC, MYC (gene 4609), “inactive”.
Consider `FC(F)(F)C(F)(F)C(F)(F)C(F)(F)C(F)(F)C(F)(F)CCI`, for which the call in experiment [1], in experiment [2], in [3], in [4], in experiment [5] and in experiment [6] was inactive. In addition, the outcome was “inactive” in experiment [7] and “inactive” with MYC, MYC (gene 4609).
Consider `OC[C@@H](O)[C@@H](O)[C@H](O)[C@H](O)CO`, for which the call in experiment [1], in experiment [2], in experiment [3], in experiment [4], in experiment [5] and in experiment [6] was inactive. Further, the outcome in experiment [7] was “inactive”; with MYC, MYC (gene 4609), “inactive”.
As to `Cc1nc(-c2ccc3c(c2)CCN(CCC2CCC(NC(=O)/C=C/c4ccc(F)cc4)CC2)CC3)no1` (stereo unspecified), the molecule was classed as inactive in experiment [1], in experiment [2], in [3], in experiment [4], in experiment [5] and in experiment [6]. The outcome is “inactive” in experiment [7] and “inactive” with MYC, MYC (gene 4609).
On to `CCCCCC(=O)O`, for which the result in experiment [1], in experiment [2], in [3], in [4], in [8] and in experiment [5] was inactive. Further, the outcome was “inactive” in experiment [6]; “inactive” in experiment [7]; “inactive” in the experiment with MYC, MYC (gene 4609).
Regarding `Cc1ccc2ncccc2c1`, the molecule was classed as inactive in experiment [1], in experiment [2], in experiment [3], in [4], in experiment [8] and in experiment [5]. The outcome in experiment [6] was “inactive”; in experiment [7] it was “inactive”; with MYC, MYC (gene 4609) it was “inactive”.
On to `CCCCc1ccc2c(n1)[C@@H](c1ccc(OC)cc1C[C@H](C)C(=O)O)[C@H](C(=O)O)[C@H]2c1ccc2c(c1)OCO2`, for which the outcome in [1], in [2], in experiment [3], in experiment [4], in [8] and in [5] was inactive. In addition, the outcome was “inactive” in [6]; “inactive” in experiment [7]; “inactive” with MYC, MYC (gene 4609).
Take `Cc1ccc(Cl)cc1`: the result in experiment [1], in experiment [2], in experiment [3], in experiment [4], in experiment [5] and in experiment [6] was inactive. Moreover, the outcome in [7] was “inactive”; with MYC, MYC (gene 4609) it was “inactive”.

The values are drawn from PubChem BioAssay (EPA / NIEHS).
